# Screening data from PubChem.
# IkB signaling – IkB Signaling | AID 445, 2006 | ABC-DLBCL IkBa-CBG/CBR dual luciferase ratio, 4 h; response scale: scaled: untreated 0%, proteasome inhibitor 100% | Potency, µM (titrated, usually from 57.1 µM), without a hit: at the top dose IkBa stabilization activation | hit rate 0.04% among 110,000; active = well fitted curve in the direction sought with a large enough effect in the signal ratio, not every such curve was filed as active; inconclusive = small, poorly fitted or top-dose-only effect, or a change in a side signal; the % refers to the signal ratio;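 note: the direction sought is a rising ratio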
#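 Curves were fitted separately to fusion (green), unfused (red) and ratio luminescence, then classed by r2, magnitude and activity. Cells: OCI-Ly3, 4 h compound plus doxycycline at 37C; 10 uM MG-132 defined full response.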
# p53ts 39C kill – qHTS Screen for Compounds that Selectively Target Cancer Cells with p53 Mutations: Cytotoxicity of p53ts Cells at the Nonpermissive Temperature; H1299-p53A138V viability at 39C, ATP luminescence, 24 h; Potency, µM (series often up to 46.1 µM), for the others: at the highest dose activity change, negative = cell killing, actives largely listed as cytotoxic; hit rate 1.5% among 130,000; note: % is set by controls: 0 for no effect and ±100 for the full control effect; nearly all actives have a fitted effect of over 55% in size
# Peg3 imprint – qHTS Assay for Compounds that Induce Erasure of Genomic Imprints | mouse ES Peg3-LacZ reporter, beta-gal luminescence, 40 h | Potency, µM (top dose mostly 60.7 µM), for inactives: top-dose activity change, positive = activation, most hits filed as activators | hit rate 0.02% among 110,000
#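 Each well holds 300 Peg3LacZ-Neo (maternal) female ES cells incubated 40 h at 37C, 5% CO2. LacZ is measured by BetaGlo luminescence, with AC50 and maximum efficacy derived from dose-response curves.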
# p53ts 32C tox – qHTS Screen for Compounds that Selectively Target Cancer Cells with p53 Mutations: Cytotoxicity of p53ts Cells at the Permissive Temperature | H1299-p53A138V at 32C, ATP luminescence viability, 24 h | Potency, µM (titrated, usually from 46.1 µM), for the others: at the highest dose activity change, negative = cytotoxicity, usual class: cytotoxic | hit rate 0.93% among 130,000;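 note: 0% = DMSO and -100% = full killing by reference compound; nearly all actives have a fitted effect of over 55% in size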
#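 H1299-p53 A138V cells (temperature-sensitive p53) exposed 24 h to up to 46 uM compound at 32C, where p53 is wild-type in conformation. Viability read as ATP luminescence and normalised to DMSO and 100 uM tamoxifen. AC50 fitted with the Hill equation.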
# Active calls of the source: *; ? = inconclusive; . = no result shown; ! = not confirmed by another sample; [ ] = remark or other dose. Only some compounds are listed: those with a hit (about 1.8% of all), similar ones and a draw of the others. Unless noted, calls come from the whole dose curve; as a rule, active = well fitted curve in the direction sought with a large enough effect; inconclusive = small, poorly fitted or top-dose-only effect, or another doubt; inactive = no such curve, though single readings can be large; an effect the other way counts as inactive or inconclusive. Potency is the fitted concentration of half-maximal effect.
SMILES,IkB signaling,p53ts 39C kill,Peg3 imprint,p53ts 32C tox
Cc1ccc(CN2CCC(CNC(=O)c3cc4ccc5cccnc5c4[nH]3)CC2)cc1,?,13µM*,11%[10.9 µM],?
Cc1ccc(C(=O)/C=C/Nc2ccccc2C(N)=O)o1,?,13µM*,-45%,13µM*
CN1CCc2cccc3c2[C@@H]1Cc1ccc(O)c(O)c1-3,-1%[11.4 µM],10µM*!,-23%,32µM*!
COc1ccc(C(=O)Nc2cc(C)on2)cc1,3%,6.3µM*,-69%,7.9µM*
c1ccc(-c2cn3nc(-c4ccccc4)sc3n2)cc1,?,?,1%,1µM*
Cc1ccc(C(=O)COC(=O)c2cccs2)cc1,.,-23%,.,20µM*
COc1cccc(CNC(=O)CCc2c(C)c3cc4c(C)coc4c(C)c3oc2=O)c1,0%,-16%,-4%[10.9 µM],10%
c1ccc(C2=Nn3c(nnc3-c3n[nH]c4c3CCC4)SC2)cc1,18%,-17%,-8%,10%
O=C(Nc1nc(-c2ccccn2)cs1)c1ccc(Cl)s1,1µM*,4%,-13%,16%
COc1ccc(C(C)=O)cc1COC(=O)c1c(C)noc1C,2%,-12%,-13%,-2%
CCc1nnc2n1N(C(C)=O)C(c1ccc(C(C)(C)C)cc1)=C(C(C)=O)S2,?,13µM*,-19%[10.9 µM],-8%
Cc1ccc2c(c1)N(CC(=O)NCCN1CCOCC1)C(=O)CO2,3%,4%,-4%,-3%
CN1CCN(Cc2c(O)ccc3occ(C(=O)c4ccccc4)c23)CC1,0%,1%,-6%,1%
Cc1ccc(NC(=O)CSc2c3c(nc4ccccc24)CCCC3)cc1F,?,16µM*,8%[10.9 µM],?
CCOc1ccccc1N1CC(c2nc3ccccc3n2CCCOc2ccc(OC)cc2)CC1=O (stereo not drawn),?,?,-6%[10.9 µM],?
COc1ccc(OC)c(NC(=O)Cn2ncc3c2-c2ccccc2OC3)c1,0%,15%,-3%[10.9 µM],-3%
Cc1ccc(O)c(NC(=O)c2noc3c2CCCCC3)c1,9%,?,-35%[10.9 µM],13µM*
CCOC(=O)c1ccc(NC(=O)C2=C(C)Nc3nc(SCc4ccc(Cl)cc4)nn3C2c2ccc(C)cc2)cc1 (stereo not drawn),3%,-8%,9%[10.9 µM],-2%
Cc1ccccc1NS(=O)(=O)c1ccc2[nH]c3c(c2c1)CCCCC3,?,25µM*,19%[10.9 µM],9%
CCCNC(=O)c1cc(-c2ccc(O)cc2)on1,?,?,0%,?
Cc1ccc(NC(=O)N2CCN3CCCCC3C2)cc1C (stereo not drawn),?,3%,-2%[10.9 µM],0%
Cc1ccc2nc(/C(C#N)=C/c3ccc(-c4cccc(Cl)c4)o3)[nH]c2c1,?,4µM*,-7%[10.9 µM],?
CC1CCN(c2nncc3ccccc23)CC1,-1%,-6%,-15%,6%
COc1ccc(-c2cc(C(N)=O)nc(N3CCCCCC3)n2)cc1,?,10µM*,-89%,7.9µM*
CCCc1nn2c(C)c(-c3ccccc3)nc2s1,13%,10µM*,-54%[10.9 µM],6.3µM*
SMILES,IkB signaling,p53ts 39C kill,Peg3 imprint,p53ts 32C tox
Cc1ccc(C)c(NS(=O)(=O)c2ccc3oc(=O)c4ncn(C)c4c3c2)c1,?,7.9µM*,8%[10.9 µM],?
O=C(Nc1ccc(N2CCN(C(=O)c3ccco3)CC2)c(Cl)c1)c1cc2ccccc2o1,-9%,?,-36%,13µM*
CCc1ccc(S(=O)(=O)Nc2ccc3c(c2)n(C)c(=O)c(=O)n3C)cc1,0%,-21%,-13%[10.9 µM],-12%
CC(C)C(=O)Nc1ccc(NC(=O)c2ccccn2)cn1,1%,13µM*,-84%,7.9µM*
Cc1ccc2c(CNCCc3ccccc3)c(C(=O)O)n(Cc3ccccc3C)c2c1,1%,-7%,13%[10.9 µM],2%
COc1cc(C(=O)OCC(=O)c2cc(C)n(C)c2C)cc(OC)c1OC,2%,-6%,-6%,3%
Cc1ccc(C(C(=O)NC2CCCCC2)N(C)Cc2ccccc2)cc1 (stereo not drawn),19%,-24%,-12%[10.9 µM],-1%
CCN(c1ccccc1)S(=O)(=O)c1nnc(NC(=O)c2cccs2)s1,-144%,1.3µM*,-85%[10.9 µM],1µM*
CCCCCCCCCCCCCCCCCC(=O)O[C@H](CC(=O)O)C[N+](C)(C)C,-8%,?,.,?
COc1ccc(C(=O)Nc2noc3ccccc23)cc1,?,6.3µM*,-53%[10.9 µM],3.2µM*
CCCCCCc1ccc(-c2ncc(N)cn2)cc1,-1%,-3%,-24%,3%
Cc1cc(C)c(CSc2nnc(C)n3c2cc2occc23)c(C)c1,-1%,20µM*,-11%[10.9 µM],-20%
COc1ccc2c(c1OC)C(=O)N(c1cccc(C)c1)C2,3%,5µM*,-50%,7.9µM*
CC1=CC(=C2C(=O)c3ccccc3C2=O)C=C(C)O1,-2%,-10%,-20%,-11%
CCc1ccc(C2CC(=O)c3c([nH]c(C(=O)OCCOc4ccccc4)c3C)C2)cc1 (stereo not drawn),-1%,13µM*,-27%[10.9 µM],?
CN(Cc1ccccc1)S(=O)(=O)c1ccc(C(=O)Nc2nnc(C3CC3)o2)cc1,?,13µM*,-27%,1%
CC(C)Oc1ccc(C(=O)Nc2nnc(SCC(=O)N3CCOCC3)s2)cc1,.,0.5µM*,.,0.63µM*
CCc1ccc(-n2nc(CO)c(C(=O)NCC(c3ccccc3)c3ccccc3)n2)cc1,0%,-26%,-4%[10.9 µM],-1%
COc1ccc(-n2ncc3c(NC(C)(C)CO)ncnc32)cc1,-2%,10µM*,-17%[10.9 µM],13µM*
CN(C)c1ccc(-c2nc(NCCc3cnc[nH]3)c3ccccc3n2)cc1,-8%[11.4 µM],5µM*,-25%,5µM*
COCc1cc(C)nc2sc3c(c12)NC(c1ccccc1C(=O)O)N(c1cccc(C(F)(F)F)c1)C3=O (stereo not drawn),3%,1%,20%[10.9 µM],0%
Cc1ccc(Cc2cn3cc(-c4ccccc4)nc3s2)cc1,?,4µM*,-22%[10.9 µM],?
CCc1cccc(CC)c1NC1=NS(=O)(=O)c2ccccc21,3%,17%,6%[10.9 µM],5%
Cc1ccc(C)c(-c2nc3ccc(N)cc3[nH]2)c1,?,-21%,-62%,-12%
C/C(CCN1CCCc2nc(C)c(C)cc21)=N\O[C@@H](C)c1cc(-c2c(C)cc(C)cc2C)no1,.,3%[9.22 µM],.,9%[9.22 µM]
COc1ccc2[nH]c3nc(SC(C)C)nnc3c2c1,?,10µM*,-30%,16µM*
CCCCN1C(=O)CN(C2CCCCCC2)C(=O)C1c1ccc(OCC)c(OC)c1 (stereo not drawn),-1%,-27%,-11%[10.9 µM],4%
Cc1ccc(Cc2c(C)nc3nc(SCC(=O)NC4CCC(C)CC4)nn3c2C)cc1 (stereo not drawn),3%,20µM*,13%[10.9 µM],23%
Cc1cc(OCCCSc2nc(-c3ccc(C(C)(C)C)cc3)nc3cc(=O)[nH]n23)ccc1Cl,4%,16µM*,-10%[10.9 µM],30%
C[C@@]12C[C@H](O)C3[C@H](CCC4=CC(=O)CC[C@]43C)[C@H]1CC[C@@H]2c1csc(N)n1 (stereo partly drawn),.,.,-25%[10.9 µM],.
